The structures appear in SMILES notation. Screen size: about 360,000 compounds; about 9,100 (2.5%) were called active. Roughly 4% stayed inconclusive and do not appear here. What follows is part of a selection rich in actives, with near analogues and random picks from the rest. Values without a mark were called inactive. No stated cut-off is given here; in the data, active means max response below about -50%; inconclusive means no clear call, values can overlap the other calls; inactive means above that.
On the % scale 0 is the no-effect control and ±100 the full control effect.

Chain of D(3) dopamine receptor (Homo sapiens) (P35462 whole entry, looked up): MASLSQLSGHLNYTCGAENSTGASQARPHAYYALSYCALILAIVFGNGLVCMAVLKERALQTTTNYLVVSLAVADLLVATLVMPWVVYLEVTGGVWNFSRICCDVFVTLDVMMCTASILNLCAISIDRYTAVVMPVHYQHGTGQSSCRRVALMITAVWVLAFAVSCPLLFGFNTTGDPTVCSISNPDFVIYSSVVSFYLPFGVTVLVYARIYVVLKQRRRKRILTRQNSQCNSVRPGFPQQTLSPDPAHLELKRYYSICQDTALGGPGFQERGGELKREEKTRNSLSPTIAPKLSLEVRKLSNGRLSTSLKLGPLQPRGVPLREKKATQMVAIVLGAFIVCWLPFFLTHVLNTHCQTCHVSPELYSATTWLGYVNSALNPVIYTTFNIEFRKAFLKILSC

The assay addresses D(3) dopamine receptor (Homo sapiens) (UniProt P35462). Kind of assay: qHTS of D3 Dopamine Receptor Antagonist: qHTS. Particulars: D3R cells, DiscoveRx beta-arrestin luminescence, antagonist mode; stronger effect = lower value. The method in brief:
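Cells expressing the human receptor were seeded at 1500 cells/well, incubated overnight at 37 degrees C in 5% CO2, then exposed to library compounds with dopamine controls for 90 minutes at 37 degrees C before luminescent detection.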
For orientation: Quantitative high-throughput screening tests each substance at several concentrations.
In the case of `CCN(CCN(C)C)C(=O)c1ccc2nc(C)c(N(C)C(=O)CCc3ccccc3)n2c1`, the max response, negative = inhibition was 14.8%.
Next, `CC(C)(C)N1C(=O)c2c(C(=O)OCc3ccccc3)[nH]c(-c3ccccc3)c2C1=O`: -3.03%; `CN1OC[C@@H]2CN(S(=O)(=O)c3cccc4ccccc34)[C@H](c3ccc(N4CCCCC4)cc3)C[C@@H]21`: 0%; `CCCOc1ccc(F)cc1-c1cc(C(=O)Nc2ccc(F)c(Cl)c2)[nH]n1`: -15.7%.
Next, `CCCCNCCS(=O)(=O)NCc1ccccc1`: -71.2% (active).
Next, `CN(CC(=O)O)C(=O)c1ccccc1`: -19.9%.
With `O=C(NC(=O)N1CCOCC1)c1ccccc1`, the max response, negative = inhibition is 160%.
For the compound `CCN1CCN(CCCCOc2ccccc2F)CC1`, the max response, negative = inhibition is -71.5% (active).
Regarding `CCOC(=O)[C@]12CCCC=C1N(Cc1ccc3c(c1)OCO3)C(=O)[C@H](CC(=O)N1CCN(C(=O)c3ccco3)CC1)C2`, the max response, negative = inhibition was -0.946%.
With `Cc1ccc(C(=O)N2CCN(S(=O)(=O)N3CCOCC3)CC2)cc1`, the max response, negative = inhibition is -16.1%.
In the case of `COc1ccc(S(=O)(=O)N2CCOCC2)c(C)c1C`, the max response, negative = inhibition is -69.1% (active).
Next, `CC1=C(C(=O)N2CCOCC2)CC(CC(=O)NCC2CCCCC2)C(=O)N1Cc1ccc(F)cc1` (stereo unspecified): -11.1%.
Consider `CSc1ccc(CN2CCC2(C)C(=O)Nc2ccc(C)c(O)c2)cc1` (stereo unspecified), for which the max response, negative = inhibition was 51.8%.
Next, `C[C@@H]1CN([C@H](C)CO)S(=O)(=O)c2ccc(C#CC3CCCCC3)cc2O[C@H]1CN(C)C(=O)Cc1ccncc1`: -18.9%; `CCOc1ccc2[nH]c(=O)c(CN(CCCO)C(C)=O)cc2c1`: 3.99%; `CCCCC(=O)N(C)c1c(CC)nc2c(OCc3ccc(S(C)(=O)=O)cc3)cccn12`: 0%.
Take `Nc1[nH]c(C(=O)c2ccccc2)c(-c2ccc(Br)cc2)c1C(=O)NC1CC1`: the max response, negative = inhibition was 6.89%.
Regarding `CCc1nc2c(OCc3ccc(F)c(F)c3)cccn2c1N(C)C(=O)c1ccco1`, the max response, negative = inhibition is 15.7%.
Next, `N=C(N)SCc1cccc2ccccc12`: -51.3% (active).
On to `CCOC(=O)c1cnn2c(SC)ncnc12`, for which the max response, negative = inhibition was -12.7%.
Next, `CCOc1ccc(CN2CCCN(C)CC2)cc1`: -29.1%; `COc1ccc(/C=C(/NC(=O)c2ccc(C)cc2)c2nc3ccccc3[nH]2)cc1OC`: -65.3% (active).
In the case of `CC(C)Cn1cc(-c2cncc3nccn23)cn1`, the max response, negative = inhibition was 19.7%.
Consider `COc1cccc(CNC(=O)Cc2csc(Nc3nc(=S)[nH]c4ccccc34)n2)c1`, for which the max response, negative = inhibition was 11.5%.
Next, `O=C(NCc1cccnc1)c1ccc2nc([C@@H]3O[C@H](CO)[C@H](O)[C@H](O)[C@H]3O)[nH]c2c1`: 40.4%; `Cc1nnc(NC(=O)c2ccc3nccnc3c2)s1`: -10.2%; `Cc1ccc(S(=O)(=O)N2CC[C@H]3[C@@H](C2)C(=O)C[C@@H](c2ccccc2)N3S(=O)(=O)c2ccc(C)cc2)cc1`: -19.4%.
Next, `N#C/C(=C(/O)Cc1cccc2ccccc12)c1nc2ccccc2s1`: -26.8%; `COc1ccc(S(=O)(=O)N2CCC(C(=O)NCCC(=O)Nc3ccccc3OC)CC2)cc1`: 23.8%.
Next, `CC(C)=C(NC(=O)c1ccccc1)C(=O)N/N=C(\C)c1ccccc1O`: -73.8% (active); `Cn1nccc1C(=O)N1CCCC(C(=O)c2ccc(Oc3ccccc3)cc2)C1` (stereo unspecified): 22.9%.
In the case of `COc1cc(-c2nnc(NC(=O)CS(=O)(=O)c3ccc(Cl)cc3)o2)cc(OC)c1OC`, the max response, negative = inhibition was -6.21%.
For the compound `C=CCC[C@@H](CCCCC)OC(=O)/C=C/[C@@H](O)[C@H](O)C[C@H](O)CC=C`, the max response, negative = inhibition was 5.67%.
Next, `C[C@@H]1CN([C@H](C)CO)S(=O)(=O)c2ccc(C#C[C@@H](C)O)cc2O[C@@H]1CN(C)Cc1ccc(-c2ccccc2)cc1`: 4.33%; `C[C@H](CO)N1C[C@H](C)[C@@H](CN(C)S(=O)(=O)c2ccc(Oc3ccccc3)cc2)OCc2cn(nn2)CCCC1=O`: 2.13%; `Cc1ccccc1S(=O)(=O)NC(=O)C1(C)CCN1C(=O)Cc1ccc(Cl)cc1Cl` (stereo unspecified): -7.52%.
Next, `CCOC(=O)[C@]12CCCC=C1N(CCC1=CCCCC1)C(=O)[C@H](CC(=O)N1CCCCC1)C2`: 6.86%.
As to `O=[N+]([O-])c1ccc(N2CCSCC2)cc1O`, the max response, negative = inhibition was -6.65%.
Next, `O=C(CSc1ncn[nH]1)NCc1ccc2c(c1)OCO2`: 5.23%; `OC[C@@H]1CN(Cc2ccncc2)C[C@H](n2cnc3c(N4CCN(c5ccccc5)CC4)ncnc32)O1`: 3.87%.
Next, `CN(C)CCNC(=O)c1cccc(-c2cnc3c(NC=O)cc(-c4cccc(C(F)(F)F)c4)cn23)c1`: 0%; `Cc1cccc(NC(=S)NCCN(C2CCCCC2)C2CCCC2)c1`: -65.7% (active); `CC(C=Cc1ccccc1)=NNS(=O)(=O)c1ccc([N+](=O)[O-])cc1`: -22%.
On to `CCN(CC)CCN(C(=O)c1cc(Cl)sc1Cl)c1nc2cc3c(cc2s1)OCO3`, for which the max response, negative = inhibition is -11.6%.
Next, `COC(=O)[C@]12CCCCC=C1N(Cc1ccc3c(c1)OCO3)C(=O)[C@H](CC(=O)NCc1cccs1)C2`: 3.72%.
Next, `CCOC(=O)c1c(S(=O)(=O)NCC(=O)Nc2ccc(C)cc2)c(C)n(C)c1C`: -0.327%; `CC(C)Cc1nc(Nc2ccc(S(=O)(=O)N3CCCC3)cc2)c2nnn(Cc3ccccc3)c2n1`: -27.2%; `CC(C)CCNC(=O)c1[nH]c(C(F)(F)F)nc1-c1ccccc1`: 0%.
Next, `Cc1c(C(=O)NCC(c2ccco2)N2CCCC2)oc2ccc(Cl)cc12` (stereo unspecified): -65.1% (active); `CCc1nc2c(OCc3cccc(OC)c3)cccn2c1N(C)C(=O)C(C)C`: 10.3%; `CC(C)c1ccc(OCC(O)CN2CCN(c3ccccn3)CC2)cc1` (stereo unspecified): -29.5%.
For `COc1ccc(CCCNC(=O)C2Cc3c(-c4cccc(C(N)=O)c4)ccnc3O2)cc1` (stereo unspecified), the max response, negative = inhibition is 2.06%.
Next, `Cc1cc(=O)[nH]c(SCC(N)=O)c1C#N`: -50.3% (active); `COc1ccc(-c2cc3c(c4c2ccn4C)C2CCC3C2)cn1` (stereo unspecified): 12.4%.
Next, `Cc1ccc(C(=O)N/C(=C/c2cccnc2)C(=O)O)cc1`: 0%.
Regarding `CC(=O)Nc1ccc2c3c(ccc([N+](=O)[O-])c13)CC2`, the max response, negative = inhibition was -18.8%.

For the origin of these results see PubChem BioAssay AID652054 (National Center for Advancing Translational Sciences (NCATS), 2013).
